This is a sample that favours compounds with a hit; in the whole collection about 4% have one here.
MITF act: increases MITF-driven TRPM1 promoter luciferase signal | SK-MEL-5 TRPM1-promoter luciferase, 24 h; % of positive control, neutral wells = 0 | hit rate 0.75% among 300,000 | AID 588334 | activation, % at 12.5 µM;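 active means mean activation of at least 80% with every replicate also reaching 80%; inconclusive means mean reaches 80% but some replicate falls short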;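 further: 0% = neutral control wells and 100% = parthenolide positive control wells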
EWS-Fli block: EWS/Fli transcriptional activity inhibition. AID 651661. hit rate 0.67% among 350,000. A673 NR0B1-luciferase reporter, viability-normalised. inhibition, % at 12.6 µM;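 active means mean inhibition of at least 50% after viability correction, with every replicate also passing that limit; inconclusive means mean reaches 50% but only one of two replicates passes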;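 further: firefly luciferase signal divided by Alamar Blue viability fluorescence both relative to DMSO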
Wnt act: activators of Wnt/beta-catenin signaling; Wnt/beta-catenin reporter cell assay, activator, plate reader; activation, % at 9.35 µM; hit rate 1.2% among 300,000; AID 743398; in the data active means activation above about 30%, passing the limit was not always enough; inconclusive means no clear call, values can overlap the other calls;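 further: 0% = neutral control wells and 100% = positive control wells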
PAX8 reporter: lowers PAX8-driven luciferase in RMG-I cells; RMG-I TPO-luciferase reporter, SteadyGlo, 24 h; inhibition, % at 12.6 µM; hit rate 1.2% among 360,000;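 active means mean replicate inhibition at least 60% with every replicate also reaching 60%; inconclusive means only one of the two criteria is met; inactive means mean below 60% and not all replicates reaching 60%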;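 further: luciferase light reporting Pax8 driven TPO promoter activity; plate controls were median of neutral control wells for no effect and mitoxantrone controls for full effect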
MITF TRPM1 inh: reduces MITF-dependent TRPM1 promoter luciferase signal; SK-MEL-5 TRPM1 promoter luciferase, 24 h; inhibition, % at 12.5 µM; hit rate 0.83% among 330,000; AID 488899;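 active means mean inhibition across replicates of 60% or more, whatever share of single replicates reaches that level; inconclusive means some that reach 60%, reason not given; inactive means mean inhibition across replicates below 60%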
esBAF inh: blocks esBAF chromatin remodeling in mouse ES cells; Bmi1-luciferase knock-in reporter, 24 h; 100% = twice the neutral-well signal; reporter increase, % at 12.5 µM; hit rate 2% among 350,000; in the data active means activation above about 40%; inconclusive means no clear call, values can overlap the other calls;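 further: 0% = median of the plate's neutral control wells and 100% = double that signal; a rise in the Bmi1 reporter signal indicates esBAF inhibition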
Numbers without * were called inactive; ? = inconclusive; / = not tested or not shown; ! = not active in a repeat.

SMILES	MITF act	EWS-Fli block	Wnt act	PAX8 reporter	MITF TRPM1 inh	esBAF inh
COCCn1c(SCC(=O)Nc2ccc3c(c2)OCCO3)nc2c(c1=O)SC(C)C2 (centres undefined)	13.9	-47.7	17.2	-36.7	-13.1	47.0*
CCNC(=O)[C@H]1[C@H](CO)[C@H]2Cn3c(ccc(C4=CCCCC4)c3=O)[C@H]2N1Cc1ccccc1F	/	1.1	/	/	/	-2.8
CCN1CCN(Cc2ccc(NC(=O)c3cccc(-c4ccc5nc(NC(=O)C6CC6)sc5n4)c3)cc2C(F)(F)F)CC1	/	37.4	-2.5	80.2*	/	/
COc1ccc(/C=N/Nc2ccccn2)cc1O	84.7*	0.5	47.7*	-125.0	-86.5	13.9
CSc1ccccc1OCc1cc(C(=O)NC2CCOC(C)(C)C2)no1 (centres undefined)	12.0	-17.2	-0.4	-38.5	-12.9	-0.2
O=S(=O)(c1ccc(NC(=S)NN=Cc2ccccc2O)cc1)N1CCCCC1	/	-68.6	66.8*	-23.1	24.2	/
Cc1cccc(OC(=O)Cn2c(C(F)(F)F)nc3ccccc32)c1	-3.2	/	/	/	4.5	-2.6
Cc1ccc(C(=O)N2CCc3ccccc32)cc1	30.4	/	11.9	/	-36.1	51.0*
Cc1[nH]n(-c2ccccc2)c(=O)c1N=Nc1cccc(C(=O)O)c1	-63.3	62.5*	-1.1	64.9*	?	-25.8
C#CCOCCOCCOCCNc1nc(N2CCN(C(=O)CCCCCCCCCCNC(=O)[C@H](CCCCN)n3cc(CCO)nn3)CC2)nc(N2CCN(C(=O)CCCCCCCCCCNC(=O)[C@H](CCCN=C(N)N)n3cc(C[C@@H](C)CC)nn3)CC2)n1	-74.5	/	/	/	77.1*	0.4
O=C(Nc1ccc2c(c1)OCCO2)C1CC(c2ccccc2Cl)=NO1 (centres undefined)	?	-72.6	10.5	-66.5	-78.0	60.4*
COc1ccc2[nH]c(O)c(N=NC(=O)c3ccc(NS(=O)(=O)c4cccs4)cc3)c2c1	40.8	-17.2	18.6	-4.2	-40.5	44.2*
COc1ccc(-c2csc(N3CCN(c4cc(C)nc5ccccc45)CC3)n2)cc1OC	-72.4	29.5	-1.5	36.3	72.9*	-2.1
S=C(NCCc1cccc(Cl)c1)NC1CCCCC1	46.3	/	21.6	-255.8	-48.6	65.8*
COc1ccc(-c2nnc(N(C)C(=O)c3ccco3)s2)cc1OC	29.2	-16.4	0.2	-28.0	-18.9	9.9
CN(C)C(=O)c1ccc(-c2ccc([C@H]3[C@@H](C#N)N(S(C)(=O)=O)[C@H]3CO)cc2)cc1	/	-15.3	/	-2.7	/	6.0
COc1ccc(N=Nc2cc(OC)c(N)cc2OC)cc1	-4.4	-57.9	2.5	3.2	3.5	51.1*
CCOC(=O)c1cc2c(nc1N)CCCC2	7.0	-0.2	7.5	0.4	-8.8	/
CCN1CCN(Cc2ccc(NC(=O)c3ccc(C)c(NC(=O)c4ccnnc4)c3)cc2C(F)(F)F)CC1	9.0	-9.4	-2.3	7.9	-9.3	-1.1
Cc1cc(C)n(/C(=C/N(C)C)C(=O)c2ccccc2)n1	6.4	-3.9	-0.5	-11.2	-3.7	/
COc1cccc(NC=C2C(=O)OC3(CCCCC3)OC2=O)c1	/	/	1.1	-14.9	-8.3	-4.7
CCOC(=O)c1cnc2c(c(C)nn2C)c1Oc1cc(Cl)cc(Cl)c1	-2.9	10.2	-1.1	20.3	4.3	-5.7
COc1ccccc1CNC(=O)COC(=O)Cn1cnc2c1c(=O)n(C)c(=O)n2C	/	-5.1	-1.1	-3.8	/	-1.7
COc1ccc(S(=O)(=O)Nc2ccc3c(c2)CC(=O)N([C@@H](C)CO)C[C@H](C)[C@H](CN(C)Cc2ccc(C(=O)O)cc2)O3)cc1	/	-7.3	/	-18.3	/	-3.6
CO[C@@H]1CN(C)C(=O)c2cc(NC(=O)C3CC3)ccc2OC[C@H](C)N(CCC(F)(F)F)C[C@H]1C	/	7.6	/	15.1	/	4.2
SMILES	MITF act	EWS-Fli block	Wnt act	PAX8 reporter	MITF TRPM1 inh	esBAF inh
C[C@H](CO)N1C[C@H](C)[C@H](CN(C)Cc2ccccc2C(=O)O)Oc2ncc(C3=CCCC3)cc2C1=O	/	-4.1	/	-20.7	/	-3.1
CO[C@@H]1CN(C)C(=O)c2cc(NC(=O)c3ccccc3F)ccc2OC[C@H](C)N(CC2CC2)C[C@H]1C	/	-3.3	/	-18.5	/	6.6
CNc1ccc(C=C2C=Cc3ccccc32)cc1	22.3	-47.6	12.3	-132.1	-20.6	-9.1
COc1ccc(S(=O)(=O)Nc2ccc3c(c2)C(=O)N([C@@H](C)CO)C[C@H](C)[C@H](CN(C)C(=O)CCC(F)(F)F)OCCCC[C@@H](C)O3)cc1	/	0.4	/	10.4	/	-1.6
CCN(CC)CCCNC(=O)c1ccc2c3n(nc2c1)-c1ccc(Cl)cc1CO3	114.0*	-78.0	18.4	-113.5	-110.6	36.7
CO[C@H]1CN(C)C(=O)c2ccc(NC(=O)C3CC3)cc2OC[C@H](C)N(C(=O)c2ccncc2)C[C@H]1C	/	-2.1	/	4.3	/	-1.4
Cc1c(-c2ccccc2)nnn1-c1ccc(F)cc1F	73.1	-72.6	9.9	-103.0	-77.8	50.7*
C=CCNC(=O)c1ccc2nc(Cc3ccc(OC)cc3)oc2c1	/	-97.3	15.6	-174.3	-78.3	89.1*
C[C@H]1CN([C@@H](C)CO)C(=O)Cc2cc(NS(=O)(=O)c3cccs3)ccc2O[C@H]1CN(C)Cc1ccc(C(=O)Nc2ccccc2N)cc1	/	/	/	31.6	/	/
N#Cc1cccc(-c2ccc(C3[C@@H]4CN(C(=O)c5ccccn5)C[C@H]3N4)cc2)c1 (some centres undefined)	/	-4.2	/	63.9*!	/	/
Cc1ccsc1C(=O)OCC(=O)c1ccc[nH]1	109.4*	-95.8	37.9*	-201.0	-100.2	48.5*
COc1ccc(C2C3=C(Nc4ncnn42)c2ccccc2CCC3)cc1 (centres undefined)	8.6	/	2.0	/	-6.8	-2.8
C[C@H]1CN([C@@H](C)CO)C(=O)c2cc(-c3ccncc3)cnc2O[C@@H]1CN(C)C(=O)C1CC1	/	2.7	/	/	/	1.0
CN1OC[C@@H]2CN(C(=S)Nc3cc(C(F)(F)F)cc(C(F)(F)F)c3)[C@H](c3ccccc3Br)C[C@@H]21	/	10.5	-3.4	83.8*	/	/
OC[C@@H]1[C@H](c2ccc(C#CC3CCCC3)cc2)[C@H]2CN(CCC(F)(F)F)CCCCN12	/	59.7*	/	28.7	/	-0.6
O=C(C[C@@H]1C[C@H]2c3cc(NS(=O)(=O)c4ccc(F)cc4)ccc3O[C@H]2[C@@H](CO)O1)N1CCCCC1	/	2.9	/	-8.3	/	3.5
CCC(C)c1ccc(N(C(=O)c2ccco2)C(C(=O)NC2CCCC2)c2cccnc2)cc1 (centres undefined)	28.0	-40.5	5.4	-46.3	-25.1	86.0*
CN1c2ccc(C3=CCCCC3)cc2[C@H]2[C@H](CCN2C(=O)Cc2ccccn2)[C@@H]1CO	/	-20.2	/	-42.7	/	6.4
Cc1noc(C)c1S(=O)(=O)N(C)C[C@@H]1OCCCC[C@@H](C)Oc2ccc(NC(=O)Cc3ccccc3)cc2C(=O)N([C@@H](C)CO)C[C@@H]1C	/	-4.9	/	13.5	/	/
O=C(NCc1ccccc1)c1ccc(-c2cn[nH]c2)c2ccoc12	/	-17.2	9.5	-77.3	/	57.2*
COc1ccc(C(=O)NCc2ccc(-c3nc4ccccc4s3)cc2)cc1	73.6	/	/	/	-68.8	69.5*
CCCCN(C(=O)c1cc(-c2ccc(F)cc2)nc2ccccc12)c1c(N)n(CCCC)c(=O)[nH]c1=O	-69.1	26.0	-5.1	1.4	69.5*	-19.0
Cc1ccc(-c2csc(N3CCC(C(N)=O)CC3)n2)cc1	58.7	-98.3	12.3	-169.6	-60.8	27.0
Cc1noc(C)c1NC(=O)Nc1ccc2c(c1)CC(=O)N([C@H](C)CO)C[C@@H](C)[C@@H](CN(C)S(=O)(=O)c1ccc(F)cc1)O2	/	0.6	/	-16.2	/	-2.8
Cc1ccc(-n2nnnc2Sc2nc([N+](=O)[O-])nn2C)c(C)c1	-63.8	/	/	/	73.1*	1.9

Screens deposited in PubChem by Broad Institute.
